Measured values as given in PubChem BioAssay (NCATS).
Inconclusive results are not listed. The source made the active and inactive calls. The call rests on the fitted dose curve; in most records, active means well fitted inhibition curve with a large enough effect; inconclusive means small, poorly fitted or top-dose-only effect; inactive means no such curve, though single readings can be large or run the other way.

Test: qHTS for Inhibitors of the Aldehyde Dehydrogenase Family (ALDH1A2, ALDH1A3, ALDH2, ALDH3A1) (AID 2061307); further: nearly all actives have a fitted effect of over 50% in size; on Potency: test system not described further here
Details: ALDH inhibition qHTS; series mostly up to 50.3 µM; activity change, negative = inhibition: at the top concentration
On the % scale 0 is the no-effect control and ±100 the full control effect; potency means the concentration at half of the fitted maximal effect.

Row | SMILES | activity change, negative = inhibition | Potency
1 | COc1ccc(CCC(=O)c2c(O)cc(O[C@@H]3O[C@H](CO)[C@@H](O)[C@H](O)[C@H]3O[C@@H]3O[C@@H](C)[C@H](O)[C@@H](O)[C@H]3O)cc2O)cc1O | -22.1% (inactive) | –
2 | O=C(CCN1CCN(C(=O)OCc2cc(Cl)cc(Cl)c2)CC1)c1ccc2[nH]c(=O)oc2c1 | – | 201 nM (active)
3 | CCN(CC)CCOCCOC(=O)C(CC)(CC)c1ccccc1 | 25.6% (inactive) | –
4 | O=C(Nc1cc(C(F)(F)F)cc(C(F)(F)F)c1)c1cnc(Cl)nc1C(F)(F)F | 16.5% (inactive) | –
5 | NC(Cc1c[nH]c2ccccc12)C(=O)NC(CCC(=O)O)C(=O)O (stereo not drawn) | -3.83% (inactive) | –
6 | NC(N)=NCCC[C@H](NC(=O)c1sccc1NS(=O)(=O)c1cccc2nsnc12)C(=O)O | -10.2% (inactive) | –
7 | COc1cc2c3c(cc4ccccc4c3c1O)NC2=O | -22.4% (inactive) | –
8 | N#Cc1ccc(C(=O)N2CCC3(CC2)N=C(N)c2c(F)ccc(F)c2N3)cn1 | -7.27% (inactive) | –
9 | OC[C@H]1O[C@@H](n2cnc3c2NC=NC[C@H]3O)C[C@@H]1O | -5.17% (inactive) | –
10 | CCCCC1CCN(CCCN2C(=O)CCc3ccccc32)CC1 | 15.1% (inactive) | –
11 | O=c1[nH]c2cccc(N3CCN(Cc4ccc(-c5ccccc5)cc4)CC3)c2o1 | -2.3% (inactive) | –
12 | COc1cc(O)c2c(c1)C1OC1C[C@H](O)[C@H](O)C(=O)/C=C\C[C@H](C)OC2=O (stereo partly drawn) | -10.4% (inactive) | –
13 | C#CC(=O)N(c1ccc(OC)cc1OC)C(C(=O)NCC(=O)OCC)c1cccs1 (stereo not drawn) | -22.6% (inactive) | –
